Bioassay records deposited in PubChem by National Center for Advancing Translational Sciences (NCATS).
B2AR arrestin ag – agonists recruiting beta-arrestin to human beta2-adrenergic receptor; Potency, µM (doses to about 46.1 µM), hits mostly activators; HTLA Tango cells, beta-arrestin recruitment, luciferase luminescence, 18 h; 44,000 tested, under 10 active;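 also: potency is read from the fitted curve at half-maximal effect; 0% = DMSO and full agonism = EC100 isoproterenol or metaproterenol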
Target sequence (P07550 whole entry, looked up): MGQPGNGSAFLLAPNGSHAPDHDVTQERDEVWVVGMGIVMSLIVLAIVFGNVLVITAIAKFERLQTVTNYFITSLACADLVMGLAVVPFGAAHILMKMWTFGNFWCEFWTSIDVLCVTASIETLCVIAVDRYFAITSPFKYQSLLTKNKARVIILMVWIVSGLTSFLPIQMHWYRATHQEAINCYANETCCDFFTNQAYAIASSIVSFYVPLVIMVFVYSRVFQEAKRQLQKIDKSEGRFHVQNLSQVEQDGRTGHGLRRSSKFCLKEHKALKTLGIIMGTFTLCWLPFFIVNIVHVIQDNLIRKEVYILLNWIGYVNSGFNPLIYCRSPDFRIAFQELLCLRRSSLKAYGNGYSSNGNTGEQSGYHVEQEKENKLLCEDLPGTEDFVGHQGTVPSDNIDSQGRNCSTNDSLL
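Ligand-induced beta-arrestin recruitment to recombinant beta2-AR is measured via a tTA-driven luciferase reporter in Tango cells after 18 hr compound exposure at 37 degrees C. Concentrations span up to 46 microM.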
NTMT1 inhibitor – blocks human N-terminal methyltransferase 1 activity | Q9BV86 | NTMT1 MTase-Glo SAH luminescence, purified enzyme | Potency, µM (top dose mostly 114 µM), without a hit: at the top dose activity change, negative = inhibition, hits mostly inhibitors | 2.5% of 59,000 active | AID 1645870;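 also: potency is read from the fitted curve at half-maximal effect; plate controls were DMSO vehicle for no effect and no enzyme for full effect; nearly all actives have a fitted effect of over 65% in size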
HTT-AS promoter – activators of huntingtin-antisense promoter activity; HEK293 HTT-AS promoter firefly luciferase reporter, 24 h; response scale: percent change from vehicle, -100% = no light; Potency, µM (highest dose often 57.5 µM), for the others: at the top dose activity change, positive = activation, most hits filed as activators; 0.24% of 48,000 active; also: potency is read from the fitted curve at half-maximal effect; nearly all actives have a fitted effect of over 55% in size
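Luminescence was read after Dual-Glo reagent and a 10 min room-temperature incubation. Values were normalized to vehicle (0% activity) and zero RLU (-100% activity). Reporter HEK293 cells had been exposed to compounds (up to 57.5 uM final) for 24 h.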
HTT prom inh – inhibits huntingtin promoter activity. Potency, µM (top dose mostly 57.5 µM), for the others: top-dose activity change, negative = inhibition, most hits filed as inhibitors. 0.93% of 48,000 active. HEK293 HTT promoter firefly luciferase reporter, 24 h; also: potency is read from the fitted curve at half-maximal effect; nearly all actives have a fitted effect of over 50% in size
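HEK293 cells carrying firefly luciferase reporters were seeded at 2,500 per well in Opti-MEM and cultured for 24 h. They were then treated with compounds at up to 57.5 uM final for 24 h at 37 degrees C before Dual-Glo luminescence readout.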
TSG101-PTAP inh – inhibitors of HIV-1 PTAP binding to human TSG101, validation; Q99816; Fluorescence polarization, FITC-PTAP peptide/Tsg101, 20 min; 44,000 tested, under 10 active; Potency, µM (series often up to 115 µM), hits mostly inhibitors; also: potency is read from the fitted curve at half-maximal effect; 0% is about no effect
Target sequence (Q99816 whole entry, looked up): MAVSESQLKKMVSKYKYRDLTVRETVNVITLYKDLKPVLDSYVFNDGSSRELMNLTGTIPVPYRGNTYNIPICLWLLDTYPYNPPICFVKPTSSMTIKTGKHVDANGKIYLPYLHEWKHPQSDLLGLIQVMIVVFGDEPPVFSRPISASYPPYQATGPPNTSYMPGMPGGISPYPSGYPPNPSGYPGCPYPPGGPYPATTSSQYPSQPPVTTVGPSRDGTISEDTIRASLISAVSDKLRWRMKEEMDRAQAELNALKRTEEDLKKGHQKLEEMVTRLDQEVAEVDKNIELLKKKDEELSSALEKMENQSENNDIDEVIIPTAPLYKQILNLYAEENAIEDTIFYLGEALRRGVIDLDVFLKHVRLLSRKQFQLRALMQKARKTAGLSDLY
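qHTS FP binding, 20 min r.t.: 10 uM Tsg101 domain + 50 nM FITC-PTAP peptide, pH 7.5 HEPES buffer with TCEP and EDTA.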
GALK inhibitor – inhibits human galactokinase. P51570. AID 1347072. Potency, µM (top dose mostly 57.5 µM), without a hit: at the top dose activity, negative = inhibition, actives largely listed as inhibitors. 44,000 tested, under 10 active. recombinant GALK, Kinase-Glo ATP luminescence, 1 h;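 also: plate controls were full GALK reaction for no effect and reaction lacking GALK for full effect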
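Human GALK (5 nM) was incubated with 35 uM ATP and 100 uM galactose in 20 mM HEPES pH 8.0 with MgCl2, NaCl, DTT and BSA for 1 h at room temperature. Remaining ATP was measured by Kinase-Glo Plus luminescence.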
Sfp PPTase inh – Sfp PPTase inhibition, chemistry optimization. shares compounds with NTMT1 inhibitor. purified Sfp PPTase enzyme activity, qHTS. Potency, µM (doses to about 114 µM), without a hit: at the top dose activity change, negative = inhibition, usual class: inhibitors. 78% of 230 active. AID 540350
Bsub HM489 growth – Sfp PPTase inhibitors: growth inhibition of B. subtilis HM489. shares compounds with NTMT1 inhibitor. B. subtilis HM489 (acpS-) growth, BacTiter-Glo, 5 h. Potency, µM (titrated, usually from 114 µM), without a hit: top-dose activity change, negative = inhibition, hits mostly inhibitors. 50% of 220 active
Sfp PPTase gel – inhibitors of Bacillus subtilis Sfp PPTase, gel-based followup; shares compounds with NTMT1 inhibitor; purified Sfp PPTase, gel-based product detection; Potency, µM (top dose mostly 250 µM), without a hit: at the top dose activity change, negative = inhibition, usual class: inhibitors; 54% of 220 active
Sfp inh gel – confirmation of Bacillus subtilis Sfp PPTase inhibitors; shares compounds with NTMT1 inhibitor; purified Sfp PPTase, gel-based product detection; Potency, µM (series often up to 250 µM), inactives show top-dose activity change, negative = inhibition, usual class: inhibitors; 90% of 45 active
Sfp SAR2 – inhibitors of Bacillus subtilis Sfp PPTase, SAR round 2. shares compounds with NTMT1 inhibitor. purified Sfp enzyme, PPTase activity, qHTS. Potency, µM (series often up to 57.1 µM), for the others: at the highest dose activity change, negative = inhibition, most hits filed as inhibitors. 87% of 230 active
hGST A1-1 inh – inhibits hGST A1-1 in Sfp inhibitor counter-screen | shares compounds with NTMT1 inhibitor | hGST A1-1 enzyme activity counter-screen, qHTS | Potency, µM (series often up to 114 µM), without a hit: top-dose activity change, negative = inhibition, actives largely listed as inhibitors | 55 tested, under 10 active | AID 602391
HSD17B4 counter – counter-screen for HPGD inhibitors: human HSD17B4 inhibition; Potency, µM (highest dose often 57.1 µM), without a hit: at the top dose activity change, negative = inhibition, actives largely listed as inhibitors; shares compounds with NTMT1 inhibitor; 10% of 230 active; AID 743187; purified HSD17B4, estradiol/NAD+, NADH fluorescence
ALDH1A1 inh – ALDH1A1 (human) inhibition, HPGD counter-screen | shares compounds with NTMT1 inhibitor | recombinant ALDH1A1, NADH fluorescence, propionaldehyde/NAD+ | Potency, µM (doses to about 57.1 µM), without a hit: at the top dose activity change, negative = inhibition, most hits filed as inhibitors | 93% of 230 active | AID 743195
NNMT inh – blocks human NNMT methyltransferase | shares compounds with NTMT1 inhibitor | NNMT MTase-Glo luminescence, SAH detection | Potency, µM (top dose mostly 57.1 µM), without a hit: at the highest dose activity, negative = inhibition, usual class: inhibitors | 10% of 120 active
Active calls of the source: *; i = inactive; ? = inconclusive; / = not tested or not shown; [ ] = dose if it differs, or a comment. Only a selection was taken, and hits are over-represented in it overall. Calls follow the shape of the dose curve; as a rule, active = well fitted curve in the direction sought with a large enough effect; inconclusive = small, poorly fitted or top-dose-only effect, or another doubt; inactive = no such curve, though single readings can be large; an effect the other way counts as inactive or inconclusive.

SMILES	B2AR arrestin ag	NTMT1 inhibitor	HTT-AS promoter	HTT prom inh	TSG101-PTAP inh	GALK inhibitor	Sfp PPTase inh	Bsub HM489 growth	Sfp PPTase gel	Sfp SAR2	HSD17B4 counter	ALDH1A1 inh	others
Cc1cc(C)nc(NC(=S)N2CCN(c3ccc([N+](=O)[O-])cc3Cl)CC2)c1	/	28.2µM*	/	/	/	/	1.48µM*	-16.6%	2µM*	0.81µM*	19.2µM*	0.681µM*	Sfp inh gel=1.51µM*;hGST A1-1 inh=0.4%
O=S(=O)(Nc1nccs1)c1ccc(NCc2cccc(Cl)c2Cl)cc1	/	-7.6%[57.5 µM]	/	/	/	/	/	/	/	/	/	/
O=C(COc1ccccc1)Nc1ccc(S(=O)(=O)N(Cc2ccccc2)c2ccccc2)cc1	i	-5.6%	2.6%	-7.4%	i	-9.7%	/	/	/	/	/	/
Cc1ccnc(NC(=S)N2CCc3ccccc3C2)c1	/	?	/	/	/	/	9.37µM*	33.2µM*	3.16µM*	1.02µM*	47.1%	3.04µM*
O=C(O)c1ccc(-c2ccc(NC(=O)c3cccs3)cn2)cc1	/	11.9%	/	/	/	/	/	/	/	/	/	/
O=c1nc(-c2ccccn2)sc2ccccc12	/	20µM*	/	/	/	/	/	/	/	/	/	/	NNMT inh=?
CC(=O)c1ccc(N2CCN(C(=S)Nc3cc(C)ccn3)CC2)cc1	/	?	/	/	/	/	5.91µM*	16.7µM*	5.01µM*	1.02µM*	?	7.64µM*
Cc1cc(-c2nc(C(=O)Nc3cn(C4CCOCC4)nc3C(N)=O)co2)ccn1	/	3.1%	/	/	/	/	/	/	/	/	/	/
Cc1cc(C)nc(NC(=S)N2CCN(c3cc(Cl)c(Cl)cc3Cl)CC2)c1	/	?	/	/	/	/	4.69µM*	?	5.01µM*	3.24µM*	-22.0%	21.5µM*
COc1ccccc1OCC(=O)NC1CC(=O)N(c2ccc3c(c2)OCCO3)C1 (stereo not given)	i	2.1%	-10.4%	-11.4%	i	-2.7%	/	/	/	/	/	/
COc1ccc(N2CCN(C(=O)c3ccc(NC(=O)c4nsc5ccccc45)cc3)CC2)cc1	i	?	?	?	i	2.4%	/	/	/	/	/	/
CN1C(=O)[C@@H](NC(=O)c2cc(Cc3ccccc3)on2)COc2ccccc21	/	6.4%	/	/	/	/	/	/	/	/	/	/
COC1CC(C(=O)c2ccc3c(N)ncc(-c4ccc(-c5cnn(C)c5)cc4)c3n2)C1 (stereo not given)	/	1.5%	/	/	/	/	/	/	/	/	/	/
CN(C)c1cccc(-c2c3c(=O)n(-c4ccccc4Cl)[nH]c3cc(=O)n2C)c1	/	-24.6%[57.5 µM]	/	/	/	/	/	/	/	/	/	/
Cc1cc(C)nc(NC(=S)N2CCN(c3ccc4ncccc4c3[N+](=O)[O-])CC2)c1	/	?	/	/	/	/	5.91µM*	-21.0%	-58.8%	2.89µM*	-16.2%	19.2µM*
C[C@@H]1O[C@@H](O[C@H]2[C@H](O)[C@@H](O)[C@H](OC[C@H]3O[C@@H](OC(=O)[C@]45CCC(C)(C)C[C@H]4C4=CCC6[C@@]7(C)C[C@@H](O)[C@H](O)[C@@](C)(CO)C7[C@H](O)C[C@@]6(C)[C@]4(C)CC5)[C@H](O)[C@@H](O)[C@@H]3O)O[C@@H]2CO)[C@H](O)[C@H](O)[C@H]1O (stereo not given in full)	/	14.2%[12.6 µM]	/	/	/	/	/	/	/	/	/	/
Clc1ccccc1CSc1nc2ncc(Br)cc2[nH]1	/	-6.6%[57.5 µM]	/	/	/	/	/	/	/	/	/	/
COc1cccc(NC(=S)N2CCN(c3cccc(C(F)(F)F)n3)CC2)n1	/	?	/	/	/	/	?	?	4.5%	?	-4.8%	4.82µM*
COc1ccnc(NC(=S)N2CCN(c3cccc(Cl)c3Cl)CC2)c1	/	?	/	/	/	/	5.91µM*	5.91µM*	7.94µM*	1.02µM*	0.2%	3.83µM*	Sfp inh gel=?;hGST A1-1 inh=-0.5%
COC(=O)c1ccc(OC(C)=O)c2ncccc12	/	16.9%	/	/	/	/	/	/	/	/	/	/
Cc1ccc(-n2cnc3cc(C(=O)N4CCCCC4)ccc32)cc1	/	2.2%	/	/	/	/	/	/	/	/	/	/
Cc1cc(C)nc(NC(=S)N2CCN(c3ccc4occc4c3)CC2)c1	/	?	/	/	/	/	3.73µM*	?	3.98µM*	4.57µM*	?	17.1µM*
COc1cc2c(NC3CCN(C(C)C)CC3)nc(C3CCCCC3)nc2cc1OCCCN1CCCC1	/	?	4.0%	-23.4%	/	/	/	/	/	/	/	/	NNMT inh=?
Cc1cc(C)nc(NC(=S)N2CCN(c3ccc(Cl)c(Cl)c3Cl)CC2)c1	/	?	/	/	/	/	2.35µM*	7.44µM*	?	0.73µM*	-22.7%	19.2µM*
OCCCNc1cc(-c2ccnc(Nc3cccc(Cl)c3)n2)ccn1	/	4.47µM*	-17.7%	?	/	/	/	/	/	/	/	/	NNMT inh=25.1µM*
